Test results taken from the OligoGym collection.

Biological target: CA4
Test: pooled miR-30 sensor sort-seq; sequence = guide strand
Conditions: shRNA
Further: reference of the scale not given here.

With TCGTAGTACAGCTTCTGAGAGA as the sequence, how does the sensor-assay potency score (higher = more potent) read?
Its sensor-assay potency score (higher = more potent) is -0.918.

With TTCTCATCGCAGGTCGGTGTGG as the sequence, how does the sensor-assay potency score (higher = more potent) read?
The sensor-assay potency score (higher = more potent) was -1.28.

Which sensor-assay potency score (higher = more potent) does the source give for TTGAACCTCGTAGCACCAGTGT here?
Its sensor-assay potency score (higher = more potent) is -1.16.

TTGACTGGCACCAAGCAGGGGT was tested. Which sensor-assay potency score (higher = more potent) did it give?
The sensor-assay potency score (higher = more potent) was -0.145.

For TTTTTTGTCCACCTTTGCCTTG, which sensor-assay potency score (higher = more potent) is on record?
Its sensor-assay potency score (higher = more potent) is -1.1.

Which sensor-assay potency score (higher = more potent) does the source give for TGTCTGTTCCTTGTCGTAGTAC here?
The sensor-assay potency score (higher = more potent) was -0.69.

Which sensor-assay potency score (higher = more potent) does the source give for TTTTTGTCCACCTTTGCCTTGG here?
The sensor-assay potency score (higher = more potent) was -0.0193.

With TTCTCTGTGAAGCTGAATGGGC as the sequence, how does the sensor-assay potency score (higher = more potent) read?
Its sensor-assay potency score (higher = more potent) is -0.889.

Which sensor-assay potency score (higher = more potent) does the source give for AATTTCGTCTTCAGGGTCCTGG here?
The sensor-assay potency score (higher = more potent) was 0.0795.

TTGTTCTCCAGCAACATCATCA was tested. Which sensor-assay potency score (higher = more potent) did it give?
Its sensor-assay potency score (higher = more potent) is -1.13.

For TCGTAGTGCTCATCTCAGGTTT, which sensor-assay potency score (higher = more potent) is on record?
Its sensor-assay potency score (higher = more potent) is -0.761.

ATGTACTATGTGCATCTCCATG was tested. Which sensor-assay potency score (higher = more potent) did it give?
The sensor-assay potency score (higher = more potent) was -2.

For TTGTCGTAGTACAGCTTCTGAG, which sensor-assay potency score (higher = more potent) is on record?
The sensor-assay potency score (higher = more potent) was -1.18.

Which sensor-assay potency score (higher = more potent) does the source give for TTTGCTTCTTATCGTAGCCAGA here?
The sensor-assay potency score (higher = more potent) was -0.836.

TTTCTCATGTACTATGTGCATC was tested. Which sensor-assay potency score (higher = more potent) did it give?
The sensor-assay potency score (higher = more potent) was -0.994.

How did the sensor-assay potency score (higher = more potent) turn out when TTGTCCACCTTTGCCTTGGTGG was run?
Its sensor-assay potency score (higher = more potent) is -0.751.

TTGGACAGTCCACGTTTGCTTC was tested. Which sensor-assay potency score (higher = more potent) did it give?
Its sensor-assay potency score (higher = more potent) is -0.84.

TTATTTTGGACAGTCCACGTTT was tested. Which sensor-assay potency score (higher = more potent) did it give?
The sensor-assay potency score (higher = more potent) was -0.237.

With TGTCGTAGTACAGCTTCTGAGA as the sequence, how does the sensor-assay potency score (higher = more potent) read?
The sensor-assay potency score (higher = more potent) was -0.691.

Biological target: CA8
Test: as above
Conditions: shRNA

How did the sensor-assay potency score (higher = more potent) turn out when TTCGAAATTCTTCTATCTGTAG was run?
Its sensor-assay potency score (higher = more potent) is -0.338.

Which sensor-assay potency score (higher = more potent) does the source give for TTAGGTTAATAGGAGACTGGTA here?
The sensor-assay potency score (higher = more potent) was -0.274.

Which sensor-assay potency score (higher = more potent) does the source give for AAATTCTTCTATCTGTAGCTGG here?
Its sensor-assay potency score (higher = more potent) is 0.0203.

For TTAACATGTGTCCTCAGCCTTC, which sensor-assay potency score (higher = more potent) is on record?
The sensor-assay potency score (higher = more potent) was -1.15.

With TTTGACTTCAGGATAACCTGAA as the sequence, how does the sensor-assay potency score (higher = more potent) read?
The sensor-assay potency score (higher = more potent) was 0.794.

Which sensor-assay potency score (higher = more potent) does the source give for TAGATGAAGACAAACAACGCAG here?
The sensor-assay potency score (higher = more potent) was 0.00396.

For TATCGGAATAATATCCAGGTGA, which sensor-assay potency score (higher = more potent) is on record?
The sensor-assay potency score (higher = more potent) was -0.367.

With TAACCTGAATGGTATGTCCATC as the sequence, how does the sensor-assay potency score (higher = more potent) read?
The sensor-assay potency score (higher = more potent) was -1.33.

With ATTAGCATCAGGAAACACCAGA as the sequence, how does the sensor-assay potency score (higher = more potent) read?
Its sensor-assay potency score (higher = more potent) is -0.642.

How did the sensor-assay potency score (higher = more potent) turn out when AAAGCTTTGAAATTAACCGTGT was run?
The sensor-assay potency score (higher = more potent) was 0.986.

Which sensor-assay potency score (higher = more potent) does the source give for TTCTTCTATCTGTAGCTGGGAT here?
The sensor-assay potency score (higher = more potent) was -0.262.

For TTTCTTTGGAATATACAGCCAT, which sensor-assay potency score (higher = more potent) is on record?
Its sensor-assay potency score (higher = more potent) is 0.203.

For AATTCTTCTATCTGTAGCTGGG, which sensor-assay potency score (higher = more potent) is on record?
Its sensor-assay potency score (higher = more potent) is -0.112.

How did the sensor-assay potency score (higher = more potent) turn out when TGCAACTATGAATCCTAGCAGC was run?
The sensor-assay potency score (higher = more potent) was -0.939.

With TTGACTTCAGGATAACCTGAAT as the sequence, how does the sensor-assay potency score (higher = more potent) read?
Its sensor-assay potency score (higher = more potent) is -1.18.

For TATCTGAACAAACAGAGCAATG, which sensor-assay potency score (higher = more potent) is on record?
Its sensor-assay potency score (higher = more potent) is -1.69.

For AAAAGCTTTGAAATTAACCGTG, which sensor-assay potency score (higher = more potent) is on record?
The sensor-assay potency score (higher = more potent) was -0.175.

For TAACACATGATATATATTCATA, which sensor-assay potency score (higher = more potent) is on record?
The sensor-assay potency score (higher = more potent) was -0.982.

TTTGAGGATAAACTGAAGGTGC was tested. Which sensor-assay potency score (higher = more potent) did it give?
Its sensor-assay potency score (higher = more potent) is -0.117.

With TTCTTTGGAATATACAGCCATT as the sequence, how does the sensor-assay potency score (higher = more potent) read?
The sensor-assay potency score (higher = more potent) was -0.749.

For TTGGTGACTTCACAGTCTCGGC, which sensor-assay potency score (higher = more potent) is on record?
The sensor-assay potency score (higher = more potent) was -0.936.
